Results reported in PubChem BioAssay (Tox21).
Where “and” joins values, the source holds several entries; their conditions need not be identical. Equal entries are not always repeated. Records with an inconclusive call do not appear. A call without a number means that no potency is given here. More than one record can exist for a structure, and the calls need not agree. Calls of active or inactive are those of the source. Unless noted, calls follow the shape of the dose curve; as a rule, active = well fitted curve in the direction sought with a large enough effect in the repeat runs; inconclusive = weak or mixed curves; inactive = no such curve, though single readings can be large; an effect the other way counts as inactive or inconclusive.

How the values were obtained:
[1] = qHTS assay to identify small molecule agonists of the peroxisome proliferator-activated receptor delta (PPARd) signaling pathway - cell viability counter screen (AID 743211); also: nearly all actives have a fitted effect of over 55% in size; also: potency is read from the fitted curve at half-maximal effect
How it was run: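 qHTS cell viability: PPARd-bla HEK293H; 17 h cpd, 37C; CellTiter-Glo, luminescence at 30 min RT.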

[2] = target: Peroxisome proliferator-activated receptor delta (Homo sapiens) (UniProt Q03181); test: qHTS assay to identify small molecule agonists of the peroxisome proliferator-activated receptor delta (PPARd) signaling pathway (AID 743212; calls by dose curve; also: potency is read from the fitted curve at half-maximal effect)
Sequence of Peroxisome proliferator-activated receptor delta (Homo sapiens) (Q03181 whole entry, looked up): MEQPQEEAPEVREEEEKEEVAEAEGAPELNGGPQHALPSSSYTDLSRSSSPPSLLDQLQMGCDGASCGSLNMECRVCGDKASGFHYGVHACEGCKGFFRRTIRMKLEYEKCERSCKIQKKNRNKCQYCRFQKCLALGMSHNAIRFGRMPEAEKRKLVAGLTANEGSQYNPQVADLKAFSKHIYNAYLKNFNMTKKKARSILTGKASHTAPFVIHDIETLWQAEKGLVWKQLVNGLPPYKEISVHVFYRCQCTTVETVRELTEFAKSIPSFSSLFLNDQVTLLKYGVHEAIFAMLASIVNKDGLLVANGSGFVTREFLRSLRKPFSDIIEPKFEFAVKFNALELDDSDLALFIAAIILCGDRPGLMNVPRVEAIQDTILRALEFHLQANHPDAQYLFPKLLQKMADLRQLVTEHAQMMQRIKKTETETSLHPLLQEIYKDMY
How it was run: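 A PPARd-bla HEK293H line with beta-lactamase under an Upstream Activator Sequence is treated with compounds at 37 C. Substrate loading for 2 h at room temperature precedes the fluorescence measurement.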

[3] = qHTS assay to identify small molecule antagonists of the peroxisome proliferator-activated receptor delta (PPARd) signaling pathway - cell viability counter screen (AID 743213); also: nearly all actives have a fitted effect of over 50% in size; also: potency is read from the fitted curve at half-maximal effect
How it was run: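 Same-well viability: cells pre-incubated 5 h, dosed with compound plus 300 nM L165041, kept 17 h at 37 C, FRET substrate 2 h RT, then CellTiter-Glo 30 min RT and luminescence.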

[4] = target: Peroxisome proliferator-activated receptor delta (Homo sapiens) (UniProt Q03181); test: qHTS assay to identify small molecule antagonists of the peroxisome proliferator-activated receptor delta (PPARd) signaling pathway (AID 743215; active = well fitted inhibition curve with a large enough effect in the signal ratio in the repeat runs, not every such curve was filed as active; the % refers to the signal ratio;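 also: cells stimulated with agonist L165041 at 300 nM final during compound exposure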; also: potency is read from the fitted curve at half-maximal effect)
How it was run: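 PPARd-bla HEK293H cells (UAS-bla reporter) preincubated 5 h, then given compound plus 300 nM final L165041 agonist for 17 h at 37 C. Beta-lactamase activity read by LiveBLAzer B/G FRET substrate fluorescence after 2 h at room temperature.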

[5] = qHTS assay to identify small molecule agonists of the farnesoid-X-receptor (FXR) signaling pathway - cell viability counter screen (AID 743218); also: nearly all actives have a fitted effect of over 45% in size; also: potency is read from the fitted curve at half-maximal effect
How it was run: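 FXR-UAS-bla HEK 293T cells exposed to compounds for 16 h at 37C. Cytotoxicity read in the same wells by CellTiter-Glo luminescence after 30 min at room temperature, following the beta-lactamase FRET read.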

[6] = qHTS assay to identify small molecule antagonists of the farnesoid-X-receptor (FXR) signaling pathway - cell viability counter screen (AID 743221; active = well fitted cell-killing curve with a large enough effect in the repeat runs, not every such curve was filed as active; also: nearly all actives have a fitted effect of over 50% in size; also: potency is read from the fitted curve at half-maximal effect)
How it was run: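 After a 5 h settling period, FXR-bla HEK 293T cells receive compound and chenodeoxycholic acid (50 uM final) and incubate 16 h at 37 C; CellTiter-Glo luminescence, read after 30 min at room temperature, reports cell viability.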

[7] = qHTS assay to identify small molecule antagonists of the vitamin D receptor (VDR) signaling pathway - cell viability counter screen (AID 743225); also: nearly all actives have a fitted effect of over 50% in size; also: potency is read from the fitted curve at half-maximal effect
How it was run: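 Parallel cytotoxicity test: VDR-UAS-bla HEK 293T, 3 nM (final) 1-alpha,25-dihydroxyvitamin D3 with test compound, 16 h, 37C. Endpoint is CellTiter-Glo luminescence in the same wells.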

[8] = qHTS assay to identify small molecule agonists of the NFkB signaling pathway - cell viability counter screen (AID 1159515; calls by dose curve; also: nearly all actives have a fitted effect of over 55% in size; also: potency is read from the fitted curve at half-maximal effect)
How it was run: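 NFkB-bla ME-180 cells, 2,000/well, plated overnight at 37 C; compound added for 5 hr at 37 C. Viability read in the same wells as the bla reporter, by CellTiter-Glo luminescence after 30 min at room temperature.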

[9] = qHTS assay to identify small molecule agonists of the endoplasmic reticulum stress response signaling pathway - cell viability counter screen (AID 1159517; calls by dose curve; also: nearly all actives have a fitted effect of over 50% in size; also: potency is read from the fitted curve at half-maximal effect)
How it was run: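 CellTiter-Glo was added to wells already read for beta-lactamase FRET, and luminescence was recorded 30 min later. Cells: ESRE-bla HeLa, 1,500 per well, compound exposure 5 hr at 37 C.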

[10] = qHTS assay to identify small molecule antagonists of the retinoid-related orphan receptor gamma (ROR-gamma) signaling pathway - cell viability counter screen (AID 1159520); also: nearly all actives have a fitted effect of over 50% in size; also: potency is read from the fitted curve at half-maximal effect
How it was run: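 Tet-on ROR gamma CHO cells (1,000/well) were plated 4 hr, given compounds in DMSO for 2 hr at 37 C, then induced with 1 uM final doxycycline for 16 hr. Viability was read as ATP by CellTiter-Glo luminescence after 30 min.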

[11] = qHTS assay to identify small molecule agonists of the AP-1 signaling pathway - cell viability counter screen (AID 1159525; calls by dose curve; also: nearly all actives have a fitted effect of over 55% in size; also: potency is read from the fitted curve at half-maximal effect)
How it was run: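 ME-180 AP-1-bla, 2500 cells/well, Opti-MEM + 0.5% dialyzed FBS; overnight 37 °C; cpd 15-pt titration, 5 h 37 °C; CellTiter-Glo 30 min RT; luminescence read; normalised to TOAB and DMSO controls.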

[12] = target: Retinoic acid receptor RXR-alpha (Homo sapiens) (UniProt P19793); test: qHTS assay to identify small molecule agonists of the RXR signaling pathway (AID 1159527; calls by dose curve; also: nearly all actives have a fitted effect of over 35% in size)
Sequence of Retinoic acid receptor RXR-alpha (Homo sapiens) (P19793 whole entry, looked up): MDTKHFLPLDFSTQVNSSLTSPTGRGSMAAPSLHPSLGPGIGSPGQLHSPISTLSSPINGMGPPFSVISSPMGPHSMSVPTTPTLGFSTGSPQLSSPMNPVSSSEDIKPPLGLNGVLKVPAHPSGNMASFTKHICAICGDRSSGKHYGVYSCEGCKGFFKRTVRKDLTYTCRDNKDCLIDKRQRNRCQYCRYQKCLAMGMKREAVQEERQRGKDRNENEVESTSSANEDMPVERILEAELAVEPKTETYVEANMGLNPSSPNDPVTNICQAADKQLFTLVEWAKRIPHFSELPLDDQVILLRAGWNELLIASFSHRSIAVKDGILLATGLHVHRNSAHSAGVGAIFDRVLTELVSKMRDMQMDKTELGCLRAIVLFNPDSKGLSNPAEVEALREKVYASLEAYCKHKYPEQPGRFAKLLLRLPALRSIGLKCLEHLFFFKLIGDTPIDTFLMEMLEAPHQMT
How it was run: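 16 hr incubation of compound-treated RXR-alpha-UAS-bla HEK 293T cells (2% charcoal-stripped FBS, 37 C) preceded a 2 hr room-temperature LiveBLAzer FRET substrate step and blue/green fluorescence measurement.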

[13] = qHTS assay to identify small molecule agonists of the vitamin D receptor (VDR) signaling pathway - cell viability counter screen (AID 743224); also: nearly all actives have a fitted effect of over 50% in size; also: potency is read from the fitted curve at half-maximal effect
How it was run: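 VDR-bla cells, 4 h after plating, exposed to compounds for 16 h at 37C; viability then read in the same wells as CellTiter-Glo luminescence after 30 min at room temperature, following the bla FRET read.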

[14] = target: Bile acid receptor (Homo sapiens) (UniProt Q96RI1); test: qHTS assay to identify small molecule antagonists of the farnesoid-X-receptor (FXR) signaling pathway (AID 743217; active = well fitted inhibition curve with a large enough effect in the signal ratio in the repeat runs, not every such curve was filed as active; the % refers to the signal ratio; also: potency is read from the fitted curve at half-maximal effect)
Sequence of Bile acid receptor (Homo sapiens) (Q96RI1 whole entry, looked up): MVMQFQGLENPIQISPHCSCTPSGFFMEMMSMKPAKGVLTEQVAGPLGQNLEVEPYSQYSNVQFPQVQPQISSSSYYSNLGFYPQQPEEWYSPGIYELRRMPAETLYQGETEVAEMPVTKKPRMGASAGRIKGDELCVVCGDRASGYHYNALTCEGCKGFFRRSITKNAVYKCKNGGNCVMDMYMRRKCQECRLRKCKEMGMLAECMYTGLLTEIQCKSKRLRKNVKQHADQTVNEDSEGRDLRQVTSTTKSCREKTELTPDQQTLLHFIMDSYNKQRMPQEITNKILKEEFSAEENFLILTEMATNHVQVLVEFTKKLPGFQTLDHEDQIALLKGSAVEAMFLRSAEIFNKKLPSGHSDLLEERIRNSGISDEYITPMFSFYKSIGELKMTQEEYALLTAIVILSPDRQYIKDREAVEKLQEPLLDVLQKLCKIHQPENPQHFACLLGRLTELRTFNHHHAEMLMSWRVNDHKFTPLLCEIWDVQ
How it was run: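 FXR-UAS-bla HEK 293T cells (beta-lactamase reporter) given compound plus chenodeoxycholic acid (50 uM final), 16 h at 37C. LiveBLAzer B/G FRET substrate added for 2 h at room temperature; fluorescence read.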

[15] = target: Bile acid receptor (Homo sapiens) (UniProt Q96RI1); test: qHTS assay to identify small molecule agonists of the farnesoid-X-receptor (FXR) signaling pathway (AID 743220; active = well fitted activation curve with a large enough effect in the signal ratio in the repeat runs, not every such curve was filed as active; the % refers to the signal ratio)
How it was run: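 Beta-lactamase reporter under UAS control in GeneBLAzer FXR HEK 293T cells (5000/well) measured with LiveBLAzer FRET substrate after 2 h at room temperature. Compound exposure lasted 16 h at 37C.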

[16] = qHTS assay to identify small molecule agonists of the endoplasmic reticulum stress response signaling pathway (AID 1159516; active = well fitted activation curve with a large enough effect in the signal ratio in the repeat runs, not every such curve was filed as active; the % refers to the signal ratio)
How it was run: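 CellSensor ESRE-bla HeLa cells, 1,500 per well, plated overnight, then exposed to compounds for 5 hr at 37 C. Beta-lactamase reporter read with LiveBLAzer B/G FRET substrate after 2 hr at room temperature, 405 nm excitation, 460 and 530 nm emission.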

[17] = qHTS assay to identify small molecule agonists of the AP-1 signaling pathway (AID 1159526; calls by dose curve)
[18] = target: Vitamin D3 receptor (Homo sapiens) (UniProt P11473); test: qHTS assay to identify small molecule agonists of the vitamin D receptor (VDR) signaling pathway (AID 743222; calls by dose curve)
Sequence of Vitamin D3 receptor (Homo sapiens) (P11473 whole entry, looked up): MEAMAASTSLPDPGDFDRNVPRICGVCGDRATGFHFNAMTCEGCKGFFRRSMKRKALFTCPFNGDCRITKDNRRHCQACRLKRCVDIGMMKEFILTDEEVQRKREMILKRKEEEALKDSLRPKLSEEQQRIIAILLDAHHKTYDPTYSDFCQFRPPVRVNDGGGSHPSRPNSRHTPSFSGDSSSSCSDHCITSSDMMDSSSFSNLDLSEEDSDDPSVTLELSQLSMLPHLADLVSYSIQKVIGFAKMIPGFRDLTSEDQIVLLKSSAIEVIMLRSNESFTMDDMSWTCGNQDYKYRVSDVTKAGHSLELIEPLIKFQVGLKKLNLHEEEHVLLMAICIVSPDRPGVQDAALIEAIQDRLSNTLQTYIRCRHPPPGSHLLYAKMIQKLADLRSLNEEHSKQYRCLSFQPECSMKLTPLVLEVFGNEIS
How it was run: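 VDR-bla cells plated 4 h at 37 C, then exposed to compounds for 16 h at 37 C. Beta-lactamase reporter activity measured by fluorescence after 2 h room-temperature loading with LiveBLAzer B/G FRET substrate.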

[19] = target: Nuclear receptor ROR-gamma (Homo sapiens) (UniProt P51449); test: qHTS assay to identify small molecule antagonists of the retinoid-related orphan receptor gamma (ROR-gamma) signaling pathway (AID 1159521; also: nearly all actives have a fitted effect of over 50% in size; also: potency is read from the fitted curve at half-maximal effect)
How it was run: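 Decreased RORE-driven luciferase luminescence indicates antagonism. Tet-on RORγ CHO cells received compound, then 1 uM final doxycycline 2 h later; signal read after 16 h incubation.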

[20] = target: Vitamin D3 receptor (Homo sapiens) (UniProt P11473); test: qHTS assay to identify small molecule antagonists of the vitamin D receptor (VDR) signaling pathway (AID 743223; active = well fitted inhibition curve with a large enough effect in the signal ratio in the repeat runs, not every such curve was filed as active; the % refers to the signal ratio)
How it was run: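 Reporter line VDR-bla; stimulus 1alpha,25-(OH)2 vitamin D3, 3 nM final; compound co-addition, 16 h 37C/5% CO2; LiveBLAzer B/G substrate 2 h RT; fluorescence intensity.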

Row | Structure (SMILES) | Potency [1] | Potency [2] | Potency [3] | Potency [4] | Potency [5] | Potency [6] | Potency [7] | Potency [8] | Potency [9] | Potency [10] | Potency [11] | Potency [12] | Potency [13] | Potency [14] | Potency [15] | outcome [16] | Potency [17] | Potency [18] | Potency [19] | Potency [20]
1 | Clc1ccc2c(c1)C(N1CCNCC1)=Nc1ccccc1O2 | 27.5 µM (active) and 26.6 µM (active) | inactive | 2.19 µM (active) and inactive | inactive | 38.9 µM (active) | inactive | 49 µM (active) and inactive | inactive | inactive | inactive | inactive | inactive |  |  |  |  |  |  |  | 
2 | O=C1OC2(c3ccc(O)cc3Oc3cc(O)ccc32)c2ccccc21 | inactive |  | inactive |  | inactive | inactive |  | inactive | inactive | inactive | inactive |  | inactive |  |  |  |  |  |  | 
3 | O=S(=O)(O)c1ccc2nc(-c3ccccc3)[nH]c2c1 | 8.29 µM (active) | inactive |  | inactive | inactive | 7.39 µM (active) |  | 13.1 µM (active) | 46.6 µM (active) |  |  | inactive | 13.1 µM (active) | inactive | inactive | inactive | inactive |  |  | 
4 | CCCCCCCCCCCCc1ccccc1O | 13.6 µM (active) and 34.7 µM (active) |  | 24.2 µM (active) and 21.9 µM (active) |  | 17.2 µM (active) and 30.9 µM (active) | 43.1 µM (active) and 43.6 µM (active) | 17.2 µM (active) and 21.9 µM (active) | 19.2 µM (active) and 21.9 µM (active) | 17.2 µM (active) and 24.5 µM (active) | 60.3 µM (active) and 27.3 µM (active) | 13.6 µM (active) and 17.4 µM (active) |  | 10.8 µM (active) and 19.5 µM (active) | 49 µM (active) |  |  |  |  |  | 
5 | CCCCCCC(O)CCCCCCCCCCC(=O)O (stereo not given) | 19.6 µM (active) and 19.5 µM (active) | 21.9 µM (active) |  | inactive | inactive |  |  | inactive | inactive | inactive | inactive | inactive | 19.6 µM (active) and 11 µM (active) | inactive and 34.7 µM (active) |  |  |  |  |  | 
6 | Oc1ccc(Cl)cc1Cc1cc(Cl)ccc1O | 44.4 µM (active) and 30.9 µM (active) and 29.8 µM (active) | inactive | 25 µM (active) | 55.9 µM (active) and inactive | 49 µM (active) | inactive | 28 µM (active) and 6.74 µM (active) | inactive | 54.9 µM (active) and inactive | 24.8 µM (active) | 55.9 µM (active) | inactive | 11.2 µM (active) and 38.9 µM (active) |  | inactive |  |  | inactive |  | 
7 | Cc1ccc(-c2cc(C(F)(F)F)nn2-c2ccc(S(N)(=O)=O)cc2)cc1 | 54.9 µM (active) | inactive | inactive |  | inactive | inactive |  | inactive | inactive | 60.9 µM (active) and 54.5 µM (active) | 48.8 µM (active) and 54.9 µM (active) |  | inactive |  |  | inactive |  |  |  | 
8 | CCN(CC)CCOc1ccc(/C(=C(\Cl)c2ccccc2)c2ccccc2)cc1 | 35.4 µM (active) and 29.8 µM (active) |  | 39.7 µM (active) |  | 35.4 µM (active) and 26.6 µM (active) |  | 22.3 µM (active) and 21.3 µM (active) | 44.6 µM (active) and 23.9 µM (active) |  | 31.3 µM (active) | 17.7 µM (active) |  | 19.9 µM (active) and 26.6 µM (active) | inactive | inactive |  |  | inactive | 19.7 µM (active) and 26.6 µM (active) | 
9 | Cc1cc(C2(c3cc(C)c(O)cc3C)OS(=O)(=O)c3ccccc32)c(C)cc1O | inactive |  | inactive |  | inactive | inactive | inactive | inactive |  | inactive | inactive | inactive | inactive |  |  | inactive | inactive |  | inactive | 
10 | COc1ccc(CCN(C)CCCC(C#N)(c2ccc(OC)c(OC)c2)C(C)C)cc1OC (stereo not given) | inactive |  | inactive |  | inactive | inactive |  | inactive | inactive | inactive | inactive |  |  |  |  |  |  |  | inactive | 
11 | O=C(O[C@@H]1Cc2c(O)cc(O)cc2O[C@@H]1c1cc(O)c(O)c(O)c1)c1cc(O)c(O)c(O)c1 | inactive |  | inactive |  | inactive | inactive |  | inactive | inactive | inactive | inactive | inactive | inactive |  |  |  |  | inactive |  | inactive
12 | Cc1cc(Cc2cc(C)cc(C(C)(C)C)c2O)c(O)c(C(C)(C)C)c1 | 17.5 µM (active) and 15.5 µM (active) | inactive | 13.9 µM (active) and 15.5 µM (active) |  | 21.9 µM (active) | inactive | 19.6 µM (active) and 19.5 µM (active) | 11 µM (active) and 17.4 µM (active) | 17.5 µM (active) and 21.9 µM (active) | 21.8 µM (active) and 30.6 µM (active) | 11 µM (active) and 13.8 µM (active) |  | 9.82 µM (active) and 13.8 µM (active) |  | inactive |  |  | inactive | 19.4 µM (active) and 27.3 µM (active) | 
13 | Oc1c(Cl)cc(Cl)cc1Sc1cc(Cl)cc(Cl)c1O |  | inactive | 49.1 µM (active) and 19.5 µM (active) | 21.9 µM (active) and 17.4 µM (active) and inactive | 15.5 µM (active) | 27.6 µM (active) | 24.6 µM (active) and 55.9 µM (active) and 43.6 µM (active) | 55.1 µM (active) and inactive | 55.1 µM (active) and 55.9 µM (active) and 49 µM (active) | 15.4 µM (active) and 21.7 µM (active) | 49.1 µM (active) and 49 µM (active) and inactive |  | 21.9 µM (active) and 44.4 µM (active) and inactive |  | inactive |  |  | inactive |  | 
